# Test results published in ChEMBL document CHEMBL1961873, “Compounds: GSK PKIS; Assays: Nanosyn kinase panel” (2012).
# Where “and” joins values, the source holds several entries; their conditions need not be identical. Identical values can stand only once.
# Experiments:
# [1] = target: T1, 3-phosphoinositide-dependent protein kinase 1 (Homo sapiens) (UniProt O15530); settings: at 0.1 µM;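 also: values are mean inhibition of PDK1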
# T1 sequence (whole entry): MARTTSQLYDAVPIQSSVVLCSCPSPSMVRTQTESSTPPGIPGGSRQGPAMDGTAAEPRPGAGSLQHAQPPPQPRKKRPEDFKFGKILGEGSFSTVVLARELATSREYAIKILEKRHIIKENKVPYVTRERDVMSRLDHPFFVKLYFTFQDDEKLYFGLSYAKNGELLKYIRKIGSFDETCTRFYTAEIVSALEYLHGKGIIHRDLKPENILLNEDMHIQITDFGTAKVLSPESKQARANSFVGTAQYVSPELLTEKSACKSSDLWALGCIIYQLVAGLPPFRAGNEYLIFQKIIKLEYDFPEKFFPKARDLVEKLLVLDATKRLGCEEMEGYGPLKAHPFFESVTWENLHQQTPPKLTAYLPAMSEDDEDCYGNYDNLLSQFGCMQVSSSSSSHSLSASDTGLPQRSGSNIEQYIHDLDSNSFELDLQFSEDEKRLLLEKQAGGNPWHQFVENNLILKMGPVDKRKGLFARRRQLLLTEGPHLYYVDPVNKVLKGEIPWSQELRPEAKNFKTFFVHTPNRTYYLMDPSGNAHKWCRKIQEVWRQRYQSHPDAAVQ
# [2] = target: cAMP-dependent protein kinase catalytic subunit alpha (Homo sapiens) (UniProt P17612); settings: at 0.1 µM
# [3] = target: cAMP-dependent protein kinase catalytic subunit alpha (Homo sapiens) (UniProt P17612); settings: at 1 µM
# [4] = target: Protein kinase C alpha type (Homo sapiens) (UniProt P17252); settings: at 0.1 µM
# [5] = target: Protein kinase C alpha type (Homo sapiens) (UniProt P17252); settings: at 1 µM
# [6] = target: Protein kinase C beta type (Homo sapiens) (UniProt P05771); settings: at 0.1 µM
# [7] = target: Protein kinase C beta type (Homo sapiens) (UniProt P05771); settings: at 1 µM
# [8] = target: Protein kinase C eta type (Homo sapiens) (UniProt P24723); settings: at 0.1 µM
# [9] = target: Protein kinase C eta type (Homo sapiens) (UniProt P24723); settings: at 1 µM
# [10] = target: Protein kinase C gamma type (Homo sapiens) (UniProt P05129); settings: at 0.1 µM
# [11] = target: Protein kinase C gamma type (Homo sapiens) (UniProt P05129); settings: at 1 µM
# [12] = target: T2, Protein kinase C iota type (Homo sapiens) (UniProt P41743); settings: at 0.1 µM
# T2 sequence (whole entry): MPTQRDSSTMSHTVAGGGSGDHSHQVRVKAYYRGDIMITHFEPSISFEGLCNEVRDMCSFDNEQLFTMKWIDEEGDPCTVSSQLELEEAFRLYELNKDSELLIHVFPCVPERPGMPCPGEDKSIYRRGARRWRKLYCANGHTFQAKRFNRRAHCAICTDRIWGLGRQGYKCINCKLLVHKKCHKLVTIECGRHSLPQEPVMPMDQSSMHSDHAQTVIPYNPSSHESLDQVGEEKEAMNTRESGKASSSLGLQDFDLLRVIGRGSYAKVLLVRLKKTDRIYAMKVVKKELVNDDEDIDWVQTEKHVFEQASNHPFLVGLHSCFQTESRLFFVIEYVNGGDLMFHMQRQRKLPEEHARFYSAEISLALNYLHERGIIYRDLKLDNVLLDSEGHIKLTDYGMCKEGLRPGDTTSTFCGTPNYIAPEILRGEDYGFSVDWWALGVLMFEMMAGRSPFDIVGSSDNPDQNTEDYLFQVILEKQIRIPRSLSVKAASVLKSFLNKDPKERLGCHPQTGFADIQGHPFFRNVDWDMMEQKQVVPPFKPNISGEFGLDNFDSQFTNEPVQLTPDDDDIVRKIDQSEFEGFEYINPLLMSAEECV
# [13] = target: T2, Protein kinase C iota type (Homo sapiens); settings: at 1 µM
# [14] = target: Protein kinase C theta type (Homo sapiens) (UniProt Q04759); settings: at 0.1 µM
# [15] = target: Protein kinase C theta type (Homo sapiens) (UniProt Q04759); settings: at 1 µM
# [16] = target: Protein kinase C beta type (Homo sapiens) (UniProt P05771); settings: at 0.1 µM; remark: listed apart in the source
# [17] = target: Protein kinase C beta type (Homo sapiens) (UniProt P05771); settings: at 1 µM; remark: listed apart in the source
# [18] = target: T3, Serine/threonine-protein kinase D1 (Homo sapiens) (UniProt Q15139); settings: at 0.1 µM
# T3 sequence (whole entry): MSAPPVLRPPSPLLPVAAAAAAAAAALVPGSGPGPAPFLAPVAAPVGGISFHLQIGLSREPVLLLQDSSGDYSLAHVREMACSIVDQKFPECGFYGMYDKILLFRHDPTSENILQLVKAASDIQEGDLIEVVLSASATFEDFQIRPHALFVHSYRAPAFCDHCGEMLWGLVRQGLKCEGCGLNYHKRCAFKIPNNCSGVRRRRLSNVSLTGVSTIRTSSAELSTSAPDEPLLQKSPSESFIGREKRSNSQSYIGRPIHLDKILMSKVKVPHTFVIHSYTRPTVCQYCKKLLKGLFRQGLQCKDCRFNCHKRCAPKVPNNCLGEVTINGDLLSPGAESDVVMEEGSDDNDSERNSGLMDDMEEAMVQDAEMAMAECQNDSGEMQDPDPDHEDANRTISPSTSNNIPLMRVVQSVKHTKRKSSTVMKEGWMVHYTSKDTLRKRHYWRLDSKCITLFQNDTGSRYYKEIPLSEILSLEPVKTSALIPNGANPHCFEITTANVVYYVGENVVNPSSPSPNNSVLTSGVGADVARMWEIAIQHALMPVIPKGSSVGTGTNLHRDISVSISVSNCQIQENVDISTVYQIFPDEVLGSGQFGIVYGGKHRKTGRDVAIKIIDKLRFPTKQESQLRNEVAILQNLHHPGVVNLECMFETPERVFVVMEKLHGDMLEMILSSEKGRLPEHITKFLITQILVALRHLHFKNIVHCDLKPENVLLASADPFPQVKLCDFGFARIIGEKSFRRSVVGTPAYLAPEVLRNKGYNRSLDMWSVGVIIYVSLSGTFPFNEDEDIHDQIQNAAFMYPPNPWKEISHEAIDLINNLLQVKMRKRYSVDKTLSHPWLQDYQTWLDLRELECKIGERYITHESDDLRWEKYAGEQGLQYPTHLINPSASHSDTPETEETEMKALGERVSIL
# [19] = target: T3, Serine/threonine-protein kinase D1 (Homo sapiens); settings: at 1 µM
# [20] = target: T4, Serine/threonine-protein kinase D2 (Homo sapiens) (UniProt Q9BZL6); settings: at 0.1 µM;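 also: reported percent inhibition values are means, part of the GSK PKIS kinase panel screen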
# T4 sequence (whole entry): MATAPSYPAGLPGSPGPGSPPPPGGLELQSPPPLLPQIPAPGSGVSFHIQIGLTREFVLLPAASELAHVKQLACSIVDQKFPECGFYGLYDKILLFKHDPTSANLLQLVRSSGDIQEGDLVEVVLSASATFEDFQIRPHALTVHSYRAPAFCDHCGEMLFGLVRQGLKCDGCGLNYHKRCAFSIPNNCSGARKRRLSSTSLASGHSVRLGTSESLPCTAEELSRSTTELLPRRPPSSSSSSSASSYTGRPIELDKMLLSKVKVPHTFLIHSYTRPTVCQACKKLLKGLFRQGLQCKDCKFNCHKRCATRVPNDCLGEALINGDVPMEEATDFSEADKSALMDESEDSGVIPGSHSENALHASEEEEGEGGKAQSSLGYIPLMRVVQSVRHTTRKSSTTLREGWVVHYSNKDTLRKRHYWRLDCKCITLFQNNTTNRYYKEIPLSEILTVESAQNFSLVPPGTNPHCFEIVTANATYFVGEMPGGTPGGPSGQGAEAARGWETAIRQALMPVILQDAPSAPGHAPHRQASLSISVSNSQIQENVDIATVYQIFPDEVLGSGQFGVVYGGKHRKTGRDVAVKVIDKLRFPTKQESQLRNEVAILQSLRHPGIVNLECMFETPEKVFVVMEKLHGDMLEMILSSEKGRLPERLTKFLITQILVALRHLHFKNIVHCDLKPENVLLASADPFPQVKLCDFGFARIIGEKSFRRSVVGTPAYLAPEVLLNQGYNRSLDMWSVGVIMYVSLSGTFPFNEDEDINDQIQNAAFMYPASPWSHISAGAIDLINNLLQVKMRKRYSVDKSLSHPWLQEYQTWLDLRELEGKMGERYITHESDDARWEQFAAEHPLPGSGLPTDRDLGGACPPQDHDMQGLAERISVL
# Protein kinase C beta type (Homo sapiens), sequence (P05771 2-671 limits assumed): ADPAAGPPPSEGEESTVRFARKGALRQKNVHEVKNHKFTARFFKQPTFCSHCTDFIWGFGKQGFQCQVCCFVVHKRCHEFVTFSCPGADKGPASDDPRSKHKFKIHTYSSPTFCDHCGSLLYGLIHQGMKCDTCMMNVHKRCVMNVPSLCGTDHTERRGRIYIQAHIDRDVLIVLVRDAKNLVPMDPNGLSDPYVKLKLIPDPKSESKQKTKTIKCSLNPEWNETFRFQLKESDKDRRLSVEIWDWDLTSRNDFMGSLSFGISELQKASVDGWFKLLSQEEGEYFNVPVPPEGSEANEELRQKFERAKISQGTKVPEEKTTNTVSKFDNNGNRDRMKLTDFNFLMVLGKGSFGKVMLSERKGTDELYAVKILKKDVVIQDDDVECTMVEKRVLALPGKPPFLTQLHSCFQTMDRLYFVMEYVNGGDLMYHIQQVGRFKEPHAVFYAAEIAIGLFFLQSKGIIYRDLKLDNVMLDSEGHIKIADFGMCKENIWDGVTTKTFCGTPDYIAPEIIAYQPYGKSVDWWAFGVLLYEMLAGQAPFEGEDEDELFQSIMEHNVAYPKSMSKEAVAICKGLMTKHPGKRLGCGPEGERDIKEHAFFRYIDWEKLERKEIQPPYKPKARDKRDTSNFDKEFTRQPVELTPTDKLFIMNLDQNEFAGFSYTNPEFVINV
# Protein kinase C eta type (Homo sapiens), sequence (P24723 whole entry): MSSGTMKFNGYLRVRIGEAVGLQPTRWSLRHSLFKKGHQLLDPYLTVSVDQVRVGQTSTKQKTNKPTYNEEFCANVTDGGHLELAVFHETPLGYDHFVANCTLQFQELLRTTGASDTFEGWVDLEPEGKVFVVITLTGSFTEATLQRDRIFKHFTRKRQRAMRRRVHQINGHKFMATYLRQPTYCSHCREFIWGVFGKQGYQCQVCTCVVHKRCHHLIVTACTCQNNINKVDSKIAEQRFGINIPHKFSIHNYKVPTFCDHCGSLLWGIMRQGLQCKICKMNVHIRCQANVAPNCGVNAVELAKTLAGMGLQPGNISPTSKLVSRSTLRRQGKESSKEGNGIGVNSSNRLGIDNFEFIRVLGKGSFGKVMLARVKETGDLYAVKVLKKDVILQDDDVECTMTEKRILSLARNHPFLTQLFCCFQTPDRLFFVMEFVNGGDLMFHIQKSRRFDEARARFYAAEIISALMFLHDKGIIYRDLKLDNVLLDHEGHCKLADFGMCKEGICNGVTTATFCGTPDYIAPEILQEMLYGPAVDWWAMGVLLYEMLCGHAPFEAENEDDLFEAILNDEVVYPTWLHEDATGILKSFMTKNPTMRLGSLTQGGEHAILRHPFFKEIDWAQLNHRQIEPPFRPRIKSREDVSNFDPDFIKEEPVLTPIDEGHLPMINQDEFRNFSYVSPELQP
# Protein kinase C theta type (Homo sapiens), sequence (Q04759 whole entry, looked up): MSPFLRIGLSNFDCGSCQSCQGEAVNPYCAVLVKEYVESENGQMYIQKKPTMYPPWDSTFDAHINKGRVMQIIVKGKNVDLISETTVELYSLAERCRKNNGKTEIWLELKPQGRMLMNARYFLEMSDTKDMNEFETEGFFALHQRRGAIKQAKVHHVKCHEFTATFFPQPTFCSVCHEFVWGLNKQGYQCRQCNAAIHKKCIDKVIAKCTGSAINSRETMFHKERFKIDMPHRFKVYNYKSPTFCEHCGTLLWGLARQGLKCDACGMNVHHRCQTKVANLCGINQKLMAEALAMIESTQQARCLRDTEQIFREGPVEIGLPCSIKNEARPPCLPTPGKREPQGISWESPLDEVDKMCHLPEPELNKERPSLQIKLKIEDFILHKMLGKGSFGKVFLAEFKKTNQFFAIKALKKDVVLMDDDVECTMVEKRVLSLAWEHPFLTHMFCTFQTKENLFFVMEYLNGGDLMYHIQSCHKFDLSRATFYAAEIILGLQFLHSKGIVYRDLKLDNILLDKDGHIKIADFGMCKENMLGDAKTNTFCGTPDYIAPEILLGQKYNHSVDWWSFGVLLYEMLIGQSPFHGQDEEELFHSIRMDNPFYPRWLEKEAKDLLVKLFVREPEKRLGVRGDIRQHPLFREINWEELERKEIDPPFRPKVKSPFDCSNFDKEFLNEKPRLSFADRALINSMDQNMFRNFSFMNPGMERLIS
SMILES,inhibition [1],inhibition [2],inhibition [3],inhibition [4],inhibition [5],inhibition [6],inhibition [7],inhibition [8],inhibition [9],inhibition [10],inhibition [11],inhibition [12],inhibition [13],inhibition [14],inhibition [15],inhibition [16],inhibition [17],inhibition [18],inhibition [19],inhibition [20]
COc1cccc(-n2ncc3c(N/N=C/c4ccc(C(=O)NCCN(C)C)cc4)ncnc32)c1,2.52%,2.29%,11.4%,1.03%,9.37%,1.2%,6.99%,2.52%,0.62%,26.3%,4.05%,2.38%,10.3%,1.61%,1.46%,1.88%,17.7%,2.09%,7.26%,2.5%
O=C(O[C@H]1CN[C@H](C#Cc2cc3ncnc(Nc4ccc5c(ccn5Cc5cc(F)ccc5F)c4)c3s2)C1)N1CCOCC1,2.16%,1.86%,1.48%,0.78%,2.63%,1.59%,1.27%,5.63%,3.54%,1.38%,3.05%,2.82%,3.06%,1.84%,0.91%,1.75%,0.99%,3.66%,6.58%,4.5%
COc1cc(Nc2ncc(-c3ccccc3)o2)cc(OC)c1,1.45%,1.51%,1.67%,1.19%,1.72%,0.24%,2.31%,4.07%,6.3%,0.82%,2.55%,2.88%,3.11%,2.43%,3.38%,0.78%,2.17%,4.12%,5.16%,3.39%
CC(C)c1ccc(-c2cc(-c3c[nH]nc3-c3ccccn3)ccn2)cc1,1.17%,1.32%,2.36%,0.02%,1.23%,2.16%,3.68%,1.36%,0.07%,-1.26%,1.42%,-0.37%,1.12%,0.13%,-0.28%,0.43%,1.4%,1.12%,8.61%,1.16%
FC(F)(F)CNc1nccc(-c2cnn3ncccc23)n1,-1.1%,2.98%,2.52%,1.22%,2.56%,1.27%,1.54%,2.22%,1.8%,2%,-1.39%,1.84%,1.19%,1.1%,1.36%,0.94%,1.72%,3.65%,5.03%,3.32%
CN1CCC(C(=O)Nc2n[nH]c3nc(-c4ccc(O)cc4)c(Br)cc23)CC1,0.58% and 1.23%,-1.53% and 1.47%,1.39% and 2.8%,-2.91% and 0.74%,7.49% and 11.2%,2.04% and 0.96%,13.9% and 10.2%,3.63% and 1.62%,8.67% and 3.54%,4.29% and -2.24%,7.76% and 8.57%,3.63% and -0.08%,8.06% and 5.91%,2.17% and 0.5%,7.83% and 2.97%,6.51% and 5.4%,30.5% and 31.2%,1.71% and 3.32%,5.76% and 5.75%,1.9% and 3.95%
